Test results reported in PubChem BioAssay AID1159580 (chemical genetic matrix, 2015).
The whole screen tested about 5,500 compounds, of which about 2,000 (36%) were called active. Roughly 18% stayed inconclusive and do not appear here. Cut-off read from the data, not from the text of the source: active = normalized growth mostly below about 0.91 (no sharp cut-off); inconclusive = no clear call, values can overlap the other calls; inactive = mostly above about 0.92. This is one part of the list.

Experiment: chemical genetic growth profiling, strain panel (AID 1159580);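 note: tested at 20 µM; growth read once vehicle control cultures reached saturation at 30 °C; 1 = growth at the plate median or of vehicle wells; lower values mean less growth of the strain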
Settings: growth OD
[1] = S. cerevisiae deletion strains, locus YAL013W, strain DEP1, active compounds read low
[2] = S. cerevisiae deletion strains, locus YBR229C, strain ROT2, active compounds read low
[3] = S. cerevisiae deletion strains, locus YCL061C, strain MRC1, active compounds read low
[4] = S. cerevisiae deletion strains, locus YDL101C, strain DUN1, active compounds read low
[5] = S. cerevisiae deletion strains, locus YDR150W, strain NUM1, active compounds read low
[6] = S. cerevisiae deletion strains, locus YEL061C, strain CIN8, active compounds read low
[7] = S. cerevisiae deletion strains, locus YGR078C, strain PAC10, active compounds read low
[8] = S. cerevisiae deletion strains, locus YHR030C, strain SLT2, active compounds read low
[9] = S. cerevisiae deletion strains, locus YHR087W, strain rtc3, active compounds read low
[10] = S. cerevisiae deletion strains, locus YJR043C, strain POL32, active compounds read low
[11] = S. cerevisiae deletion strains, locus YKL190W, strain CNB1, active compounds read low
[12] = S. cerevisiae deletion strains, locus YLR039C, strain RIC1, active compounds read low
[13] = S. cerevisiae deletion strains, locus YLR058C, strain SHM2 (second series), active compounds read low
[14] = S. cerevisiae deletion strains, locus YLR085C, strain ARP6, active compounds read low
[15] = S. cerevisiae deletion strains, locus YLR262C, strain YPT6, active compounds read low
[16] = S. cerevisiae deletion strains, locus YML094W, strain GIM5, active compounds read low
[17] = S. cerevisiae deletion strains, locus YMR219W, strain ESC1, active compounds read low
[18] = S. cerevisiae deletion strains, locus YMR263W, strain SAP30, active compounds read low
[19] = S. cerevisiae deletion strains, locus YNL128W, strain TEP1, active compounds read low
[20] = S. cerevisiae deletion strains, locus YNL298W, strain CLA4 (second series), active compounds read low
[21] = S. cerevisiae deletion strains, locus YNL322C, strain KRE1, active compounds read low
[22] = S. cerevisiae deletion strains, locus YNR030W, strain Alg12, active compounds read low
[23] = S. cerevisiae deletion strains, locus YPL055C, strain LGE1, active compounds read low
[24] = S. cerevisiae deletion strains, locus YPL241C, strain CIN2, active compounds read low
[25] = S. cerevisiae deletion strains, locus YPR135W, strain CTF4, active compounds read low
[26] = S. cerevisiae deletion strains, locus YAR019C, strain CDC15, active compounds read low
[27] = S. cerevisiae deletion strains, locus YBL105C, strain PKC1, active compounds read low
[28] = S. cerevisiae deletion strains, locus YBR135W, strain CKS1, active compounds read low
[29] = S. cerevisiae deletion strains, locus YBR136W, strain MEC1, active compounds read low
[30] = S. cerevisiae deletion strains, locus YBR160W, strain CDC28, active compounds read low
[31] = S. cerevisiae deletion strains, locus YDL017W, strain CDC7, active compounds read low
[32] = S. cerevisiae deletion strains, locus YDL028C, strain MPS1, active compounds read low
[33] = S. cerevisiae deletion strains, locus YDL108W, strain KIN28, active compounds read low
[34] = S. cerevisiae deletion strains, locus YDL132W, strain cdc53, active compounds read low
[35] = S. cerevisiae deletion strains, locus YDL214C, strain PRR2, active compounds read low
[36] = S. cerevisiae deletion strains, locus YDR052C, strain DBF4, active compounds read low
[37] = S. cerevisiae deletion strains, locus YDR054C, strain cdc34, active compounds read low
[38] = S. cerevisiae deletion strains, locus YDR226W, strain ADK1, active compounds read low
[39] = S. cerevisiae deletion strains, locus YDR477W, strain SNF1, active compounds read low
[40] = S. cerevisiae deletion strains, locus YER123W, strain YCK3, active compounds read low
[41] = S. cerevisiae deletion strains, locus YER133W, strain GLC7, active compounds read low
[42] = S. cerevisiae deletion strains, locus YFL009W, strain cdc4, active compounds read low
[43] = S. cerevisiae deletion strains, locus YFL029C, strain CAK1, active compounds read low
[44] = S. cerevisiae deletion strains, locus YFR003C, strain YPI1, active compounds read low
[45] = S. cerevisiae deletion strains, locus YFR019W, strain FAB1, active compounds read low
[46] = S. cerevisiae deletion strains, locus YFR028C, strain CDC14, active compounds read low
[47] = S. cerevisiae deletion strains, locus YGR040W, strain KSS1, active compounds read low
[48] = S. cerevisiae deletion strains, locus YGR052W, strain FMP48, active compounds read low
[49] = S. cerevisiae deletion strains, locus YGR092W, strain DBF2, active compounds read low
[50] = S. cerevisiae deletion strains, locus YHR079C, strain IRE1, active compounds read low
[51] = S. cerevisiae deletion strains, locus YHR082C, strain KSP1, active compounds read low
[52] = S. cerevisiae deletion strains, locus YHR205W, strain SCH9, active compounds read low
[53] = S. cerevisiae deletion strains, locus YIL147C, strain SLN1, active compounds read low
[54] = S. cerevisiae deletion strains, locus YJL095W, strain BCK1, active compounds read low
[55] = S. cerevisiae deletion strains, locus YJL128C, strain PBS2, active compounds read low
[56] = S. cerevisiae deletion strains, locus YJL157C, strain FAR1, active compounds read low
[57] = S. cerevisiae deletion strains, locus YJR016C, strain ILV3, active compounds read low
[58] = S. cerevisiae deletion strains, locus YJR066W, strain TOR1 (second series), active compounds read low
[59] = S. cerevisiae deletion strains, locus YJR066W, strain TOR1, active compounds read low
[60] = S. cerevisiae deletion strains, locus YKL048C, strain ELM1, active compounds read low
[61] = S. cerevisiae deletion strains, locus YKL067W, strain YNK1, active compounds read low
[62] = S. cerevisiae deletion strains, locus YKL101W, strain HSL1, active compounds read low
[63] = S. cerevisiae deletion strains, locus YKL193C, strain SDS22, active compounds read low
[64] = S. cerevisiae deletion strains, locus YKL203C, strain TOR2, active compounds read low
[65] = S. cerevisiae deletion strains, locus YLR113W, strain HOG1, active compounds read low
[66] = S. cerevisiae deletion strains, locus YLR133W, strain CKI1, active compounds read low
[67] = S. cerevisiae deletion strains, locus YLR403W, strain SFP1, active compounds read low
[68] = S. cerevisiae deletion strains, locus YML070W, strain DAK1, active compounds read low
[69] = S. cerevisiae deletion strains, locus YMR001C, strain CDC5, active compounds read low
[70] = S. cerevisiae deletion strains, locus YMR205C, strain PFK2 (second series), active compounds read low
[71] = S. cerevisiae deletion strains, locus YMR277W, strain FCP1, active compounds read low
[72] = S. cerevisiae deletion strains, locus YNL006W, strain LST8, active compounds read low
[73] = S. cerevisiae deletion strains, locus YNL020C, strain ARK1, active compounds read low
[74] = S. cerevisiae deletion strains, locus YNL161W, strain CBK1, active compounds read low
[75] = S. cerevisiae deletion strains, locus YNL183C, strain NPR1, active compounds read low
[76] = S. cerevisiae deletion strains, locus YNL207W, strain RIO2, active compounds read low
[77] = S. cerevisiae deletion strains, locus YNL222W, strain SSU72, active compounds read low
[78] = S. cerevisiae deletion strains, locus YNL307C, strain MCK1 (second series), active compounds read low
[79] = S. cerevisiae deletion strains, locus YOL078W, strain AVO1, active compounds read low
[80] = S. cerevisiae deletion strains, locus YOL136C, strain PFK27, active compounds read low
[81] = S. cerevisiae deletion strains, locus YOR061W, strain CKA2, active compounds read low
[82] = S. cerevisiae deletion strains, locus YOR119C, strain RIO1, active compounds read low
[83] = S. cerevisiae deletion strains, locus YOR231W, strain MKK1, active compounds read low
[84] = S. cerevisiae deletion strains, locus YOR329C, strain SCD5, active compounds read low
[85] = S. cerevisiae deletion strains, locus YPL031C, strain PHO85, active compounds read low
[86] = S. cerevisiae deletion strains, locus YPL153C, strain RAD53, active compounds read low
[87] = S. cerevisiae deletion strains, locus YPL204W, strain HRR25, active compounds read low
[88] = S. cerevisiae deletion strains, locus YPL209C, strain IPL1, active compounds read low
[89] = S. cerevisiae deletion strains, locus YPL256C, strain CLN2, active compounds read low
[90] = S. cerevisiae deletion strains, locus YPR025C, strain CCL1, active compounds read low
[91] = S. cerevisiae deletion strains, locus YPR106W, strain ISR1, active compounds read low
[92] = S. cerevisiae deletion strains, locus YPR111W, strain DBF20, active compounds read low
[93] = S. cerevisiae deletion strains, strain NNK1, active compounds read low
[94] = S. cerevisiae deletion strains, strain TSCII, active compounds read low

Measured: normalized growth

CCOC(=O)C(=CNNS(=O)(=O)c1cc(C(F)(F)F)cc(C(F)(F)F)c1)C(=O)OCC
inactive: [1] 1.01 | [2] 0.997 | [3] 0.979 | [4] 0.929 | S. cerevisiae deletion strains, locus YDL134C, strain PPH21, active compounds read low 1 | [5] 1 | [6] 1.01 | [7] 0.967 | [8] 1 | [9] 0.96 | [10] 0.973 | [11] 0.992 | [12] 0.931 | [13] 0.954 | [14] 1.03 | [15] 0.968 | [16] 0.988 | [17] 0.989 | [18] 1.04 | [19] 0.945 | [20] 1 | [21] 0.993 | [22] 1 | [23] 1.03 | [24] 1.02 | [25] 0.964

O=S(=O)(Nc1csc(C(F)(F)F)c1-c1ccccc1)c1cc(Br)c(Br)s1
active: [8] 0.305 | [65] 0.8 | [89] 0.712
inactive: [26] 0.957 | [27] 0.952 | [28] 0.96 | [29] 0.93 | [30] 0.961 | [31] 0.955 | [32] 0.935 | [4] 0.968 | [33] 0.939 | [34] 0.971 | [35] 0.927 | [36] 0.961 | [37] 0.96 | [38] 0.953 | [39] 0.91 | [40] 0.899 | [41] 0.959 | [42] 0.968 | [43] 0.949 | [44] 0.961 | [45] 0.852 | [46] 0.974 | [47] 0.912 | [48] 0.873 | [49] 0.804 | [50] 0.814 | [51] 0.654 | [52] 0.887 | [53] 0.951 | [54] 0.911 | [55] 0.956 | [56] 0.948 | [57] 0.962 | [58] 0.962 | [59] 0.861 | [60] 0.894 | [61] 0.943 | [62] 0.79 | [63] 0.964 | [64] 0.964 | [66] 0.871 | [67] 0.906 | [68] 0.897 | [69] 0.957 | [70] 0.907 | [71] 0.968 | [72] 0.973 | [73] 0.837 | [74] 0.957 | [75] 0.814 | [76] 0.959 | [77] 0.955 | [78] 0.81 | [79] 0.964 | [80] 0.878 | [81] 0.696 | [82] 0.948 | [83] 0.879 | [84] 0.954 | [85] 0.844 | [86] 0.88 | [87] 0.89 | [88] 0.96 | [90] 0.958 | [91] 0.961 | [92] 0.943 | [93] 0.966 | [94] 0.963

O=S(=O)(NCc1cc(Cl)cc(Cl)c1)c1cc(C(F)(F)F)cc(C(F)(F)F)c1
inactive: [26] 1 | [27] 0.994 | [28] 0.998 | [29] 0.998 | [30] 0.998 | [31] 0.998 | [32] 0.994 | [4] 0.994 | [33] 0.997 | [34] 0.987 | [35] 0.935 | [36] 0.996 | [37] 0.985 | [38] 0.992 | [39] 0.912 | [40] 0.907 | [41] 0.928 | [42] 0.992 | [43] 1 | [44] 0.996 | [45] 0.902 | [46] 0.997 | [47] 0.894 | [48] 0.878 | [49] 0.881 | [50] 0.835 | [51] 0.896 | [52] 0.908 | [53] 0.996 | [54] 0.875 | [55] 0.923 | [56] 0.926 | [57] 0.995 | [58] 0.947 | [59] 0.955 | [60] 0.954 | [61] 0.961 | [62] 0.907 | [63] 0.998 | [64] 0.982 | [66] 0.918 | [67] 0.939 | [68] 0.915 | [69] 0.996 | [70] 0.954 | [71] 0.996 | [72] 0.991 | [73] 0.899 | [74] 0.999 | [75] 1.01 | [76] 1 | [77] 0.996 | [78] 0.765 | [79] 0.997 | [80] 0.895 | [81] 0.935 | [82] 0.982 | [83] 0.933 | [84] 0.995 | [85] 0.897 | [86] 0.912 | [87] 0.888 | [88] 0.997 | [89] 0.87 | [90] 0.995 | [91] 0.997 | [92] 0.989 | [93] 0.988 | [94] 0.999
active: [8] 0.621 | [65] 0.803

O=S(=O)(NCCc1ccncc1)c1cc(C(F)(F)F)cc(C(F)(F)F)c1
inactive: [1] 1 | [2] 0.988 | [3] 0.963 | [4] 0.966 | [5] 0.913 | [6] 1 | [7] 0.987 | [8] 1.01 | [9] 1.07 | S. cerevisiae deletion strains, locus YJL187C, strain SWE1, active compounds read low 1.01 | [10] 0.964 | S. cerevisiae deletion strains, locus YJR075W, strain HOC1, active compounds read low 1.02 | [11] 1.01 | [12] 0.976 | [13] 1 | [14] 1.05 | [15] 1.03 | [16] 1.02 | [17] 0.993 | [18] 1.01 | [19] 0.989 | S. cerevisiae deletion strains, locus YNL153C, strain GIM3, active compounds read low 0.994 | [20] 0.986 | [21] 1 | [22] 1.03 | S. cerevisiae deletion strains, locus YOL006C, strain TOP1, active compounds read low 0.976 | [23] 1.02 | [24] 0.98 | [25] 0.942 | S. cerevisiae strains, strain wild type, active compounds read low 0.979
